Reference: the supplement of paper PMC10849652
About 8,800 targets were measured; listed, in parts, are those with a hit and a random draw of the rest. About 0.5% of all pairs of compound and target were hits.

Tests used:
Test in all cases: log2 fold change, soluble protein after heating vs DMSO (PISA); higher = thermal stabilisation; K562 lysate, 10 uM; active = over 0.2 and 3.5 SD of the protein, either way, in both replicates (recomputed)
erlotinib = compound: C#Cc1cccc(Nc2ncnc3cc(OCCOC)c(OCCOC)cc23)c1 [erlotinib]
Outline: (§1)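 Log-two fold change in thermal stability relative to solvent controls is reported from duplicates. For each sample, crude K562 extract from dounce-homogenised pellets in PBS pH 7.4 with 1 mM MgCl2, at 1 mg/mL protein, was treated with 10 μM compound for 30 min. Aliquots heated for 3 min across 48°C-58°C were pooled, brought to 0.5% NP-40 at 4°C and cleared at 21,000xg for 90 min. The supernatant was quantified by TMTpro 16plex LC-MS/MS with channel sums equalised.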

[1] = compound: C/C(=N\NC(=O)C1=CC(=CC=C1)S(=O)(=O)N2CCOCC2)/C3=C(C=CC(=C3)Cl)O
Outline: as §1

[2] = compound: C1=CC(=CC=C1C2=NC3=C(N2)C=C(C=C3)C(=O)N)OC4=CC=C(C=C4)Cl
Outline: as §1

[3] = compound: C1=CC2=C(C=CC(=C2)/C=C\3/C(=O)NC(=NCC4=CC=CS4)S3)N=C1
Outline: as §1

[4] = compound: C1=CC2=NC=CN=C2C=C1/C=C/3\C(=O)NC(=O)S3
Outline: as §1

[5] = compound: C1=CC=C(C=C1)C2=NC(=C(N2)C3=CC=NC=C3)C4=CC(=C(C=C4)Cl)O
Outline: as §1

[6] = compound: C1=CC=C2C(=C1)C3=NNC4=CC=CC(=C43)C2=O
Outline: as §1

[7] = compound: C1CCN(C1)C(=O)NC2=CC=CC(=C2)NC3=NC=C(C(=N3)NCCC4=CN=CN4)Br
Outline: as §1

[8] = compound: C1CN(CCC1(CC2=CC=C(C=C2)Cl)N)C3=NC=NC4=C3C=CN4
Outline: as §1

IRAK-1-4 Inhibitor I = compound: C1COCCN1CCN2C3=CC=CC=C3N=C2NC(=O)C4=CC(=CC=C4)[N+](=O)[O-] [IRAK-1-4 Inhibitor I]
Outline: as §1

ibrutinib = compound: C=CC(=O)N1CCC[C@@H](n2nc(-c3ccc(Oc4ccccc4)cc3)c3c(N)ncnc32)C1 [ibrutinib]
Outline: as §1

[9] = compound: CC(=O)c1cnc2ccc(-c3cc(Cl)c(O)c(Cl)c3)nc2c1N[C@H]1CC[C@H](CN(C)C)CC1
Outline: as §1

ralimetinib = compound: CC(C)(C)Cn1c(N)nc2ccc(-c3[nH]c(C(C)(C)C)nc3-c3ccc(F)cc3)nc21 [ralimetinib]
Outline: as §1

[10] = compound: CC(C)(O)CC(=O)NCCn1ccc2ncnc(Nc3ccc(Oc4cccc(C(F)(F)F)c4)c(Cl)c3)c21
Outline: as §1

[11] = compound: CC(C)C1=C2N=C(C=C(N2N=C1)NCC3=CC=CC=C3)NCCCCCCN
Outline: as §1

[12] = compound: CC1=C(C(CC(=O)N1)C2=CC=C(C=C2)C(F)(F)F)C(=O)NC3=C(C=C4C(=C3)C=NN4)F
Outline: as §1

[13] = compound: CC1=C(C2=C(C=C1)C(=O)C3=CC=CC=C3N2CCCN)C
Outline: as §1

[14] = compound: CC1=C(C=C(C=C1)NC(=O)C2=CC(=CC=C2)C(C)(C)C#N)NC3=CC4=C(C=C3)N=CN(C4=O)C
Outline: as §1

[15] = compound: CC1=C(C=C(C=C1)NC(=O)C2=CC(=CC=C2)N(C)C)NC(=O)C3=CC=C(C=C3)O
Outline: as §1

[16] = compound: CC1=CC=C(C=C1)SC2=C3C=C(SC3=CN=C2)C(=O)N
Outline: as §1

Measured: log2 fold change

ZNF598 isoform 3 (UniProt Q86UK7)
Sequence of UniProt Q86UK7 (Q86UK7 whole entry, looked up): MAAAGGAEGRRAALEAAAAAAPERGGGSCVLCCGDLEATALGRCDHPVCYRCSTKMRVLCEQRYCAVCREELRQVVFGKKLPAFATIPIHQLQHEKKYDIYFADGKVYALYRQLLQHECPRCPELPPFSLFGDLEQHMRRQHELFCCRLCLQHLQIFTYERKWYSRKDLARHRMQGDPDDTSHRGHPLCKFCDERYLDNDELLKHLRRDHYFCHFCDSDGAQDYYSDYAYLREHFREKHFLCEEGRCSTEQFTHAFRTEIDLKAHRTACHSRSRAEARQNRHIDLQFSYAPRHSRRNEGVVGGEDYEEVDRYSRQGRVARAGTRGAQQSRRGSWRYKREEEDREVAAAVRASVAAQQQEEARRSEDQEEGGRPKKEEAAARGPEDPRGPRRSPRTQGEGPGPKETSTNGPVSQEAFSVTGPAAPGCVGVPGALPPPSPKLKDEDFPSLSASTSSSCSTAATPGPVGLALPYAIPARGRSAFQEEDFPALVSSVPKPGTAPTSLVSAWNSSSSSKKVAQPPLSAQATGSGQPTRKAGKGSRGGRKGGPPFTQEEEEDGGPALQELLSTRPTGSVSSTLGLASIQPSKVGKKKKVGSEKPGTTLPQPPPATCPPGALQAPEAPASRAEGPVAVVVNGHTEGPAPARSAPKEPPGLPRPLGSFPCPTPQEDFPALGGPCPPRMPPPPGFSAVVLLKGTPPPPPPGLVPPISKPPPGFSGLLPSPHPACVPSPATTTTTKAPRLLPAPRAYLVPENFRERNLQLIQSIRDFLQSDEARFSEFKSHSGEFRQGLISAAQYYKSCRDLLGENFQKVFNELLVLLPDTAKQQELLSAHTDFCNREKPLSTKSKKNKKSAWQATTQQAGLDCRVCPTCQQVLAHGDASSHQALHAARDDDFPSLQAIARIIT
inactive: erlotinib -0.001 | [1] -0.003 | [2] 0.007 | [3] -0.007 | [4] -0.045 | [5] 0.006 | [6] -0.064 | [7] -0.036 | [8] -0.002 | IRAK-1-4 Inhibitor I 0.029 | ibrutinib 0.032 | [9] -0.007 | ralimetinib -0.001 | [10] -0.017 | [11] 0.013 | [12] 0.019 | [13] 0.005 | [14] -0.001 | [15] -0.004 | [16] 0

WDR62 isoform 4 (UniProt O43379)
inactive: erlotinib 0.017 | [1] -0.027 | [2] -0.018 | [3] -0.007 | [4] -0.012 | [5] 0.017 | [6] -0.052 | [7] 0.024 | [8] -0.008 | IRAK-1-4 Inhibitor I 0.011 | ibrutinib -0.023 | [9] 0.027 | ralimetinib 0.013 | [10] -0.051 | [11] -0.007 | [12] 0.033 | [13] -0.016 | [14] 0.023 | [15] -0.002 | [16] -0.029

WDCP (UniProt Q9H6R7)
inactive: erlotinib -0.06 | [1] 0.091 | [2] 0.079 | [3] 0.018 | [4] 0.024 | [5] 0 | [6] -0.011 | [7] -0.022 | [8] 0.002 | IRAK-1-4 Inhibitor I 0.024 | ibrutinib 0.021 | [9] 0.021 | ralimetinib -0.006 | [10] -0.045 | [11] -0.027 | [12] -0.023 | [13] -0.041 | [14] 0 | [15] 0.01 | [16] 0.049

USP9X (UniProt Q93008)
inactive: erlotinib 0.034 | [1] 0.013 | [2] -0.008 | [3] 0.015 | [4] 0.014 | [5] 0.003 | [6] -0.019 | [7] -0.005 | [8] -0.013 | IRAK-1-4 Inhibitor I 0.022 | ibrutinib -0.003 | [9] 0.001 | ralimetinib 0.025 | [10] -0.024 | [11] -0.032 | [12] -0.008 | [13] 0.009 | [14] -0.021 | [15] 0.043 | [16] 0.011

WDR6 (UniProt Q9NNW5)
Sequence of UniProt Q9NNW5 (Q9NNW5 whole entry, looked up): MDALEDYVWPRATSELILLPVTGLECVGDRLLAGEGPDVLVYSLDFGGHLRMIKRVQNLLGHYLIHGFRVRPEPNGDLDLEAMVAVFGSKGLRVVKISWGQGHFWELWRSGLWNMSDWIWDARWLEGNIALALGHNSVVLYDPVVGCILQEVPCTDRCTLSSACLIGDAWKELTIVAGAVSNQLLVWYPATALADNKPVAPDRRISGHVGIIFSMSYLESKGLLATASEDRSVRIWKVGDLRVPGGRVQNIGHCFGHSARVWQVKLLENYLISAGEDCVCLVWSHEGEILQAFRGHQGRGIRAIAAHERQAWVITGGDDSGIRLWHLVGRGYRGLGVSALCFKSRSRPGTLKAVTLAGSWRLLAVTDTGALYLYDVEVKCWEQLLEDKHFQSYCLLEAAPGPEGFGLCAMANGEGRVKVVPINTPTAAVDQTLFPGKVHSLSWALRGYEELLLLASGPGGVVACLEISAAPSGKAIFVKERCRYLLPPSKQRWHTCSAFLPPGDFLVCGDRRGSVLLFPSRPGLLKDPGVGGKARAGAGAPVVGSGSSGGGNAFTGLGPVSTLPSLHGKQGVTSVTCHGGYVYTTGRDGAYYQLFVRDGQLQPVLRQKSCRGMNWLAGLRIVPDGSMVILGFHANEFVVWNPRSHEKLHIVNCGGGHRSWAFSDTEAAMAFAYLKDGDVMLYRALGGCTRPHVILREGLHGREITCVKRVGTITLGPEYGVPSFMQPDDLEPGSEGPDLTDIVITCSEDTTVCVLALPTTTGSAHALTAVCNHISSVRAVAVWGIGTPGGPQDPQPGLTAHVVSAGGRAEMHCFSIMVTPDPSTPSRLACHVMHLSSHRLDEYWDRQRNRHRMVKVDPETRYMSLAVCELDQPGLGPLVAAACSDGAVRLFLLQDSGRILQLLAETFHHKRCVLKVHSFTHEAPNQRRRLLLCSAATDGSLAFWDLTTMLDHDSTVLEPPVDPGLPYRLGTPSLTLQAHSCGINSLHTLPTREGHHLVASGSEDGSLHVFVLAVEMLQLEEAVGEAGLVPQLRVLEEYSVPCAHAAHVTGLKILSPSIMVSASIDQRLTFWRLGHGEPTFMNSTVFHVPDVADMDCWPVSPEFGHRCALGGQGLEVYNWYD
inactive: erlotinib 0.001 | [1] 0.01 | [2] 0.002 | [3] 0.026 | [4] -0.01 | [5] 0 | [6] -0.014 | [7] -0.02 | [8] 0.021 | IRAK-1-4 Inhibitor I -0.011 | ibrutinib 0.008 | [9] 0.008 | ralimetinib 0.018 | [10] -0.017 | [11] -0.032 | [12] -0.012 | [13] -0.019 | [14] 0.011 | [15] 0.022 | [16] 0.017

VAC14 (UniProt Q08AM6)
inactive: erlotinib -0.007 | [1] 0.02 | [2] -0.004 | [3] 0.032 | [4] 0.024 | [5] -0.006 | [6] -0.023 | [7] 0.006 | [8] 0.015 | IRAK-1-4 Inhibitor I 0.024 | ibrutinib -0.029 | [9] -0.025 | ralimetinib -0.003 | [10] -0.055 | [11] 0.002 | [12] -0.008 | [13] 0.005 | [14] 0.003 | [15] 0.039 | [16] -0.034

WDR77 (UniProt Q9BQA1)
inactive: erlotinib -0.008 | [1] -0.073 | [2] -0.018 | [3] 0.025 | [4] -0.021 | [5] -0.009 | [6] 0.011 | [7] 0.004 | [8] 0.014 | IRAK-1-4 Inhibitor I 0.002 | ibrutinib 0.016 | [9] 0.022 | ralimetinib 0.031 | [10] 0.024 | [11] -0.012 | [12] -0.022 | [13] -0.004 | [14] 0.007 | [15] -0.01 | [16] 0.032

YTHDF3 (UniProt Q7Z739)
active: [14] -0.334
inactive: erlotinib -0.009 | [1] -0.003 | [2] -0.035 | [3] -0.029 | [4] 0.089 | [5] -0.183 | [6] 0.003 | [7] -0.04 | [8] 0.036 | IRAK-1-4 Inhibitor I 0.12 | ibrutinib -0.026 | [9] 0.066 | ralimetinib -0.014 | [10] -0.033 | [11] 0.008 | [12] 0.017 | [13] 0.074 | [15] 0.009 | [16] 0.096

ZC3H11A (UniProt O75152)
inactive: erlotinib 0.021 | [1] -0.048 | [2] -0.027 | [3] 0.004 | [4] -0.048 | [5] 0.029 | [6] -0.02 | [7] -0.011 | [8] -0.003 | IRAK-1-4 Inhibitor I -0.012 | ibrutinib 0.025 | [9] -0.1 | ralimetinib 0.019 | [10] -0.034 | [11] 0.025 | [12] 0.084 | [13] -0.016 | [14] 0.041 | [15] 0.041 | [16] -0.096

YWHAQ (UniProt P27348)
inactive: erlotinib 0.026 | [1] 0.046 | [2] 0.016 | [3] 0.012 | [4] 0.017 | [5] 0.014 | [6] 0.021 | [7] -0.006 | [8] 0.022 | IRAK-1-4 Inhibitor I 0.013 | ibrutinib -0.011 | [9] -0.001 | ralimetinib -0.007 | [10] 0.028 | [11] 0 | [12] -0.054 | [13] 0.007 | [14] -0.001 | [15] 0.01 | [16] 0.01

ZMYND8 isoform 19 (UniProt Q9ULU4)
Sequence of UniProt Q9ULU4 (Q9ULU4 whole entry, looked up): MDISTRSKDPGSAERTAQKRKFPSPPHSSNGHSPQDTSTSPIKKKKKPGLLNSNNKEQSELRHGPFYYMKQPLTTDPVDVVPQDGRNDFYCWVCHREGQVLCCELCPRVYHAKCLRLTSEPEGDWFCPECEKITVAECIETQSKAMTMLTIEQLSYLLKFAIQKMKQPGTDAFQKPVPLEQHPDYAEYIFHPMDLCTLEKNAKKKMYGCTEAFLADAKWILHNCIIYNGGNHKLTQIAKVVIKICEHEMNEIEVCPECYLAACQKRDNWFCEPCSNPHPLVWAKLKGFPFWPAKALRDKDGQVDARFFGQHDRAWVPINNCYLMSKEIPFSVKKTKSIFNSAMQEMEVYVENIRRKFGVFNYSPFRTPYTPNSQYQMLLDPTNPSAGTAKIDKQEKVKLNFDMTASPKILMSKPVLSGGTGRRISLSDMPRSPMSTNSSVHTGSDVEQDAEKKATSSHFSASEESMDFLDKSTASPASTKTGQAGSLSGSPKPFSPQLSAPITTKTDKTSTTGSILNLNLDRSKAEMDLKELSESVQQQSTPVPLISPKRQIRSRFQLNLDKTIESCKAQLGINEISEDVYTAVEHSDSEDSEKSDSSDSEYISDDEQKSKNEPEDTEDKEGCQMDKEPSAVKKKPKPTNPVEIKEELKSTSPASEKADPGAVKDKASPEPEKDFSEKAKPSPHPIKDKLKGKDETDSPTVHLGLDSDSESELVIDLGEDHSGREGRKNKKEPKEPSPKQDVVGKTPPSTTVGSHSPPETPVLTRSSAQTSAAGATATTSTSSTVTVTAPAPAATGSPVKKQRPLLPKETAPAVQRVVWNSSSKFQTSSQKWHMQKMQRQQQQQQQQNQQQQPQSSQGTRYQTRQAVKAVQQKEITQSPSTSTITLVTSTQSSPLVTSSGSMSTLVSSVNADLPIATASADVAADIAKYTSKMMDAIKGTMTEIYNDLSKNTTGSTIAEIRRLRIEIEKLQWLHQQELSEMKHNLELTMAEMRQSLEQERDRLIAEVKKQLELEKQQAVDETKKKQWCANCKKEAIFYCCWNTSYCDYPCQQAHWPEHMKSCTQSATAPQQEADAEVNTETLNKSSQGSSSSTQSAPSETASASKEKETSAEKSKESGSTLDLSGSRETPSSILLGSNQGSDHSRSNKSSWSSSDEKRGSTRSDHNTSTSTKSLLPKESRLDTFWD
inactive: erlotinib -0.012 | [1] -0.058 | [2] 0.023 | [3] 0.011 | [4] -0.037 | [5] 0.024 | [6] -0.077 | [7] -0.021 | [8] 0.018 | IRAK-1-4 Inhibitor I -0.025 | ibrutinib 0.111 | [9] -0.02 | ralimetinib 0.047 | [10] 0.007 | [11] 0.002 | [12] 0.007 | [13] 0.027 | [14] 0.02 | [15] 0.011 | [16] 0.037

WDR24 (UniProt Q96S15)
inactive: erlotinib 0.023 | [1] 0.014 | [2] 0.029 | [3] -0.042 | [4] -0.018 | [5] 0.058 | [6] -0.012 | [7] -0.034 | [8] -0.007 | IRAK-1-4 Inhibitor I 0.034 | ibrutinib -0.044 | [9] -0.016 | ralimetinib 0.025 | [10] -0.022 | [11] 0.041 | [12] 0.055 | [13] -0.011 | [14] 0.033 | [15] -0.034 | [16] 0.021

VPS11 (UniProt Q9H270)
inactive: erlotinib 0.049 | [1] -0.037 | [2] 0.014 | [3] 0.034 | [4] 0.014 | [5] 0.011 | [6] -0.053 | [7] 0.003 | [8] -0.002 | IRAK-1-4 Inhibitor I -0.031 | ibrutinib -0.002 | [9] 0.025 | ralimetinib 0.033 | [10] -0.025 | [11] 0.001 | [12] 0.003 | [13] 0.031 | [14] 0.026 | [15] -0.03 | [16] -0.002

VPS4A (UniProt Q9UN37)
Sequence of UniProt Q9UN37 (Q9UN37 whole entry, looked up): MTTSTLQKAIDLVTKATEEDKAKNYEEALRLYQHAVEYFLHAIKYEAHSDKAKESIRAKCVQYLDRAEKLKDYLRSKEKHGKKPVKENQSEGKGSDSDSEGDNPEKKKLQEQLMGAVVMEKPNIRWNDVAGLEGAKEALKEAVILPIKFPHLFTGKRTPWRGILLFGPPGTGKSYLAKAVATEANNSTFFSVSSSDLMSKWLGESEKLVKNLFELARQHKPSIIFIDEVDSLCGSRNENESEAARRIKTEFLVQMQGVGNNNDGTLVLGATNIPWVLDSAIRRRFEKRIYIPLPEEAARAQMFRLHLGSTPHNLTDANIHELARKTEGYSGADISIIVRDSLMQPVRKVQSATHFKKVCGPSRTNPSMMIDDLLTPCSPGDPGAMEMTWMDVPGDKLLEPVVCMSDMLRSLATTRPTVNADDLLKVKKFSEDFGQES
inactive: erlotinib 0.051 | [1] 0.005 | [2] -0.076 | [3] 0.043 | [4] -0.014 | [5] -0.017 | [6] -0.15 | [7] 0.029 | [8] -0.037 | IRAK-1-4 Inhibitor I -0.037 | ibrutinib 0.001 | [9] 0 | ralimetinib 0.013 | [10] 0.035 | [11] 0 | [12] -0.035 | [13] -0.046 | [14] -0.039 | [15] 0.045 | [16] 0.025

UNC13D (UniProt Q70J99)
Sequence of UniProt Q70J99 (Q70J99 whole entry, looked up): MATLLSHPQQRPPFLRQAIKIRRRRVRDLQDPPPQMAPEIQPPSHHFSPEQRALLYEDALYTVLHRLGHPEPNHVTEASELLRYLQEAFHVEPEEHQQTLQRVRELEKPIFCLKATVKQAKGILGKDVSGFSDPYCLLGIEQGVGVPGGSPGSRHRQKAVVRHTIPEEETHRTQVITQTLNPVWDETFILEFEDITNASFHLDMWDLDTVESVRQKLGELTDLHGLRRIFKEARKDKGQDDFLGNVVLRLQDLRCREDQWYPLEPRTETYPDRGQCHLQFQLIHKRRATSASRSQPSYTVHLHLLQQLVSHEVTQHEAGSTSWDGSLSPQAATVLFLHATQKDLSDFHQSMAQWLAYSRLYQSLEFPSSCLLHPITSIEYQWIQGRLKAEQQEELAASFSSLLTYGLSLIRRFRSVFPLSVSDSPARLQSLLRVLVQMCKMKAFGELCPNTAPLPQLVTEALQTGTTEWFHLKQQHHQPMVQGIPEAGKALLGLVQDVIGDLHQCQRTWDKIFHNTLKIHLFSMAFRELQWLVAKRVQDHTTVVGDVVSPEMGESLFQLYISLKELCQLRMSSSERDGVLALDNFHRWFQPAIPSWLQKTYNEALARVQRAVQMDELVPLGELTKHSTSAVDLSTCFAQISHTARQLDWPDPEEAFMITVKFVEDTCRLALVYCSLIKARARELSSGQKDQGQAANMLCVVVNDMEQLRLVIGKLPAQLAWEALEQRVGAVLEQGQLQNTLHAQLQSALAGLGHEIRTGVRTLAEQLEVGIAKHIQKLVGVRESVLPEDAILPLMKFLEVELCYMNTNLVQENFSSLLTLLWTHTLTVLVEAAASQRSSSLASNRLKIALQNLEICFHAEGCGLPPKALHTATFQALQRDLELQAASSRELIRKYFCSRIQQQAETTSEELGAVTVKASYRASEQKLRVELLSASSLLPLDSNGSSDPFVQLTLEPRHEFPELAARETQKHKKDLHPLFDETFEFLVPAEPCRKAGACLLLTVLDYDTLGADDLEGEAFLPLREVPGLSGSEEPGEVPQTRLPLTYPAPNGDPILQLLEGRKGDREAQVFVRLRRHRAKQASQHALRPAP
inactive: erlotinib 0.019 | [1] 0.023 | [2] -0.049 | [3] 0.02 | [4] 0.025 | [5] -0.007 | [6] -0.009 | [7] 0.005 | [8] 0.013 | IRAK-1-4 Inhibitor I 0.022 | ibrutinib -0.043 | [9] -0.005 | ralimetinib 0.031 | [10] -0.014 | [11] 0.018 | [12] 0.016 | [13] 0.015 | [14] 0.012 | [15] 0.025 | [16] -0.015

YDJC (UniProt A8MPS7)
Sequence of UniProt A8MPS7 (A8MPS7 whole entry, looked up): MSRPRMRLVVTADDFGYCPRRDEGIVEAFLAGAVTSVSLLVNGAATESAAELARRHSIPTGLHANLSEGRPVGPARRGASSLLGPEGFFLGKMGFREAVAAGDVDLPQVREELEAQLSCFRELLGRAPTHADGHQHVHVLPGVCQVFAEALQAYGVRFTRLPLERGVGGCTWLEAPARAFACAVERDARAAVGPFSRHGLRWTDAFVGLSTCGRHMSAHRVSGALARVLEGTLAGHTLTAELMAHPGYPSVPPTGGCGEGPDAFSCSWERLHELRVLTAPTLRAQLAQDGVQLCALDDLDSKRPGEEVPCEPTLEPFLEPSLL
inactive: erlotinib -0.083 | [1] 0.036 | [2] -0.011 | [3] -0.012 | [4] -0.01 | [5] 0.029 | [6] -0.065 | [7] -0.034 | [8] 0.029 | IRAK-1-4 Inhibitor I -0.023 | ibrutinib 0.024 | [9] 0.023 | ralimetinib -0.015 | [10] -0.064 | [11] -0.028 | [12] 0.052 | [13] -0.034 | [14] 0.011 | [15] 0.022 | [16] 0.021
